Assay results: the supplement of paper PMC10849652
The full data set covers some 7,900 targets. This sample favours those with a hit. About 0.6% of all pairs of compound and target were hits.

Experiments:
Experiment in all cases: log2 fold change, soluble protein after heating vs DMSO (PISA); higher = thermal stabilisation; K562 cells, 10 uM, 30 min; active = over 0.2 and 3.5 SD of the protein, either way, in both replicates (recomputed)
[1] = compound: CS(=O)(=O)c1ccc(-c2cnc(N)c(C(=O)Nc3ccccc3)n2)cc1
Outline: (§1)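 For each measurement, 10 μM compound was applied for 30 min to K562 cells at 2×10^6 cells/mL. Aliquots were heated for 3 min across 48°C-58°C, pooled, and extracted in PBS with 0.5% NP-40 at 4°C; the supernatant after 21,000xg for 90 min was soluble protein. This was quantified by TMTpro 16plex LC-MS/MS with channel sums equalised, and thermal stability was reported relative to control samples from duplicates, on a log2 fold-change scale.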

crizotinib = compound: C[C@@H](Oc1cc(-c2cnn(C3CCNCC3)c2)cnc1N)c1c(Cl)ccc(F)c1Cl [crizotinib]
Outline: as §1

[2] = compound: C[C@@H]1COCCN1C2=NC(=NC(=C2)C3(CC3)S(=O)(=O)C)C4=C5C=CNC5=CC=C4
Outline: as §1

[3] = compound: C[C@H](C1=CC=C(C=C1)C(=O)NC2=C3C=CNC3=NC=C2)N
Outline: as §1

duvelisib = compound: C[C@H](Nc1ncnc2nc[nH]c12)c1cc2cccc(Cl)c2c(=O)n1-c1ccccc1 [duvelisib]
Outline: as §1

gandotinib = compound: Cc1cc(Nc2cc(CN3CCOCC3)c3nc(C)c(Cc4ccc(Cl)cc4F)n3n2)n[nH]1 [gandotinib]
Outline: as §1

tozasertib = compound: Cc1cc(Nc2cc(N3CCN(C)CC3)nc(Sc3ccc(NC(=O)C4CC4)cc3)n2)n[nH]1 [tozasertib]
Outline: as §1

[4] = compound: Cc1cc(SCc2sc(-c3ccc(C(F)(F)F)cc3)nc2C)ccc1OCC(=O)O
Outline: as §1

doramapimod = compound: Cc1ccc(-n2nc(C(C)(C)C)cc2NC(=O)Nc2ccc(OCCN3CCOCC3)c3ccccc23)cc1 [doramapimod]
Outline: as §1

ispinesib = compound: Cc1ccc(C(=O)N(CCCN)[C@@H](c2nc3cc(Cl)ccc3c(=O)n2Cc2ccccc2)C(C)C)cc1 [ispinesib]
Outline: as §1

bafetinib = compound: Cc1ccc(NC(=O)c2ccc(CN3CC[C@H](N(C)C)C3)c(C(F)(F)F)c2)cc1Nc1nccc(-c2cncnc2)n1 [bafetinib]
Outline: as §1

[5] = compound: Cc1cccc(CC(=O)N2CCc3c2ccc(-c2cn(C)c4ncnc(N)c24)c3F)n1
Outline: as §1

nilotinib = compound: Cc1cn(-c2cc(NC(=O)c3ccc(C)c(Nc4nccc(-c5cccnc5)n4)c3)cc(C(F)(F)F)c2)cn1 [nilotinib]
Outline: as §1

[6] = compound: Cc1nc(Nc2n[nH]c3c2CN(C(=O)N[C@H](CN(C)C)c2ccccc2)C3(C)C)c2sccc2n1
Outline: as §1

dasatinib = compound: Cc1nc(Nc2ncc(C(=O)Nc3c(C)cccc3Cl)s2)cc(N2CCN(CCO)CC2)n1 [dasatinib]
Outline: as §1

[7] = compound: Cc1ncc(-c2ccnc(Nc3ccc(S(C)(=O)=O)cc3)n2)n1C(C)C
Outline: as §1

[8] = compound: Cn1cc(-c2ccc3c(c2)CCN3C(=O)Cc2cccc(C(F)(F)F)c2)c2c(N)ncnc21
Outline: as §1

[9] = compound: Cn1cc(-c2ccc3nnc(C(F)(F)c4ccc5ncccc5c4)n3n2)cn1
Outline: as §1

tipifarnib = compound: Cn1cncc1[C@@](N)(c1ccc(Cl)cc1)c1ccc2c(c1)c(-c1cccc(Cl)c1)cc(=O)n2C [tipifarnib]
Outline: as §1

mubritinib = compound: FC(F)(F)c1ccc(/C=C/c2nc(COc3ccc(CCCCn4ccnn4)cc3)co2)cc1 [mubritinib]
Outline: as §1

Measured: log2 fold change

ILF3 isoform 7 (UniProt Q12906)
Sequence of UniProt Q12906 (Q12906 whole entry, looked up): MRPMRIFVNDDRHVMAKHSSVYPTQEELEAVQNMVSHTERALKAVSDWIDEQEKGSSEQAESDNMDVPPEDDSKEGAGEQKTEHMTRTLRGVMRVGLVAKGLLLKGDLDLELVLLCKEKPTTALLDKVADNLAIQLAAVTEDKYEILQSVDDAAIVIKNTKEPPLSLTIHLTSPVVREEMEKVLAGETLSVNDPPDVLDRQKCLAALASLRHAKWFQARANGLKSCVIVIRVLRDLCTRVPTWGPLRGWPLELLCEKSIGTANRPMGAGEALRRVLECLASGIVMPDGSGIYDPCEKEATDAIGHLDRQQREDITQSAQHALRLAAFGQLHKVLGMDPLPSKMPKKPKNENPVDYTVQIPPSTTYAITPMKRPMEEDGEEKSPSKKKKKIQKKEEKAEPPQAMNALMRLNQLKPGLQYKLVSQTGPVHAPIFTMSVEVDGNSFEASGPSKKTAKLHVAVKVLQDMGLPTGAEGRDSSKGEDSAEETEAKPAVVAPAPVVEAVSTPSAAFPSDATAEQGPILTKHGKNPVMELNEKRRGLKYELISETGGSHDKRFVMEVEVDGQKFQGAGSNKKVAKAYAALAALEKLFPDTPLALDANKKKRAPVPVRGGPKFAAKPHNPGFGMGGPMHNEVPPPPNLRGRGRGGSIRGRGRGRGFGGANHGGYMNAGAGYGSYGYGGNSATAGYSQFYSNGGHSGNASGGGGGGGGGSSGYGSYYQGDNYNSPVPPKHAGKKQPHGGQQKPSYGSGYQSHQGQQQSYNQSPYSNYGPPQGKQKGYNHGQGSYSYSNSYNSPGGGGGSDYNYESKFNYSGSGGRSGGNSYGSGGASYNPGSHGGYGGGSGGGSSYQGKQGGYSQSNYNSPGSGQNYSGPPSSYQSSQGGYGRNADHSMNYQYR
inactive: [1] -0.159 | crizotinib -0.074 | [2] -0.181 | [3] 0.286 | duvelisib -0.092 | gandotinib 0.1 | tozasertib 0.039 | [4] -0.001 | doramapimod 0.118 | ispinesib 0.034 | bafetinib 0.082 | [5] -0.028 | nilotinib -0.02 | [6] 0.244 | dasatinib 0.155 | [7] 0.297 | [8] -0.179 | [9] -0.089 | tipifarnib 0.057 | mubritinib -0.031

MED17 (UniProt Q9NVC6)
inactive: [1] -0.02 | crizotinib -0.004 | [2] 0.028 | [3] 0.119 | duvelisib -0.067 | gandotinib 0.007 | tozasertib -0.042 | [4] 0.109 | doramapimod 0.022 | ispinesib -0.049 | [5] -0.033 | nilotinib 0.069 | [6] 0.079 | dasatinib -0.152 | [7] -0.108 | [8] -0.033 | [9] -0.069 | tipifarnib 0.077 | mubritinib 0.015

KPNB1 (UniProt Q14974)
Sequence of UniProt Q14974 (Q14974 whole entry, looked up): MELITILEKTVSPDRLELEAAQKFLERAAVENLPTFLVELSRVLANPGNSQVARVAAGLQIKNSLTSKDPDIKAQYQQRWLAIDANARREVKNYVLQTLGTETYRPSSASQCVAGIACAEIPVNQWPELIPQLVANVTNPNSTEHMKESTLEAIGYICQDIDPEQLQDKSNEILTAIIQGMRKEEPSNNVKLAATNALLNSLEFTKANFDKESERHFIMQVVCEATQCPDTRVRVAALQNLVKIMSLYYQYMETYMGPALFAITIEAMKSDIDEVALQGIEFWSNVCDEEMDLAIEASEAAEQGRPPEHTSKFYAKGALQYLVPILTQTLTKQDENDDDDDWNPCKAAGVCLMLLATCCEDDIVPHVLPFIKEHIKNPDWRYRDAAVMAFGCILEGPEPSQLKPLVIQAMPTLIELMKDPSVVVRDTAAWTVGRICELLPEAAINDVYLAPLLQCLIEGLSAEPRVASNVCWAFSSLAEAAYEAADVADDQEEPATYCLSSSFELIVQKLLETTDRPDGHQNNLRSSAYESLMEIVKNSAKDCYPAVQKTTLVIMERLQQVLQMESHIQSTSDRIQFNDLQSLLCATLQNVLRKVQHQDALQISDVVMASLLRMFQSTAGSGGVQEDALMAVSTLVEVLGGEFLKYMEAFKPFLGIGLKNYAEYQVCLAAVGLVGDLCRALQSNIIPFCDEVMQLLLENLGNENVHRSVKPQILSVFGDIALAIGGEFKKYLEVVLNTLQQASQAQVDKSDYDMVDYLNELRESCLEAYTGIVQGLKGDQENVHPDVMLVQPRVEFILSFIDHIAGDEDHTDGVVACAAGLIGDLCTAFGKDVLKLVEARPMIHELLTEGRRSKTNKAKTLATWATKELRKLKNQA
inactive: [1] -0.027 | crizotinib -0.201 | [2] -0.038 | [3] 0.047 | duvelisib -0.045 | gandotinib -0.09 | tozasertib 0.094 | [4] 0.083 | doramapimod 0.026 | ispinesib -0.225 | bafetinib 0.029 | [5] 0.029 | nilotinib -0.129 | [6] -0.09 | dasatinib -0.072 | [7] -0.018 | [8] -0.09 | [9] -0.045 | tipifarnib -0.12 | mubritinib 0.019

MAP4 (UniProt E7EVA0)
inactive: [1] 0.023 | crizotinib -0.02 | [2] -0.222 | [3] 0.231 | duvelisib -0.084 | gandotinib -0.001 | tozasertib 0.124 | [4] -0.017 | doramapimod 0.136 | ispinesib -0.134 | bafetinib 0.311 | [5] -0.028 | nilotinib -0.014 | [6] 0.015 | dasatinib 0.168 | [7] -0.018 | [8] -0.166 | [9] -0.036 | tipifarnib 0.019 | mubritinib 0.055

IGFBP3 isoform 2 (UniProt P17936)
inactive: [1] -0.097 | crizotinib -0.176 | [2] -0.063 | [3] -0.149 | duvelisib 0.068 | gandotinib -0.545 | tozasertib -0.092 | [4] 0.027 | doramapimod -0.243 | [5] 0.043 | dasatinib -0.001 | [8] 0.106 | tipifarnib -0.087

LSR (UniProt M0QZL9)
inactive: [1] -0.03 | [2] 0.118

MAN2B2 (UniProt Q9Y2E5)
Sequence of UniProt Q9Y2E5 (Q9Y2E5 whole entry, looked up): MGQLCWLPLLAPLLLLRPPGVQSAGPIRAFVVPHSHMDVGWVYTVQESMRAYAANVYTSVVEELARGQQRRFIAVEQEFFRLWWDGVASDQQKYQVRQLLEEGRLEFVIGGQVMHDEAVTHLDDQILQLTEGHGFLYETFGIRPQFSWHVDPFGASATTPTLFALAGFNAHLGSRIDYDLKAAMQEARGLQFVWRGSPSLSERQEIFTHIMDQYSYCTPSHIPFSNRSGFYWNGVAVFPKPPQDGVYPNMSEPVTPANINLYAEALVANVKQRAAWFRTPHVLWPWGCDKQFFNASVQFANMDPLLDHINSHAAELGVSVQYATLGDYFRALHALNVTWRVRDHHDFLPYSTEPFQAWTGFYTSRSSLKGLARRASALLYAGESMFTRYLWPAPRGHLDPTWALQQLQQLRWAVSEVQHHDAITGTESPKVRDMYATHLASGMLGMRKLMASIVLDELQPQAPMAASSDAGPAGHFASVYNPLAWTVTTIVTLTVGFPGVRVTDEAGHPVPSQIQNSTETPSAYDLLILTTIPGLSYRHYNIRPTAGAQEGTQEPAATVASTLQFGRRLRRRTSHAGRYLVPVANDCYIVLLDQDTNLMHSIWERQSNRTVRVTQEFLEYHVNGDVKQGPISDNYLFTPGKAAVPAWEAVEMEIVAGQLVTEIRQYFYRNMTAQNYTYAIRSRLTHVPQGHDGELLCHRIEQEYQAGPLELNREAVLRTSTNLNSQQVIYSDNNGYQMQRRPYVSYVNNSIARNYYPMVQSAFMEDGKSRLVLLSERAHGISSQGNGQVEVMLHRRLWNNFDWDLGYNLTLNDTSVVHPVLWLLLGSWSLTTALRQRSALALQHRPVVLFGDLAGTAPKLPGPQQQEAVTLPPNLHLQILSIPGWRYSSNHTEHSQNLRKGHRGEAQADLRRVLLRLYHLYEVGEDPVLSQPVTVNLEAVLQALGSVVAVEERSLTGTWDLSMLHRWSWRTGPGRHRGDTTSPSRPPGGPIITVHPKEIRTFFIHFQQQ
inactive: [1] 0.051 | crizotinib -0.014 | [2] 0.055 | duvelisib 0.094 | tozasertib -0.044 | [4] 0.004 | doramapimod 0.017 | ispinesib -0.147 | bafetinib -0.302 | nilotinib -0.171 | [6] 0.057 | dasatinib 0.013 | [7] -0.023 | [9] -0.088 | tipifarnib 0.093 | mubritinib 0.147

MAP4K4 isoform 3 (UniProt O95819)
inactive: [1] -0.058 | [2] 0.002 | [3] -0.055 | duvelisib 0.091 | gandotinib 0.311 | tozasertib -0.169 | [4] 0.017 | doramapimod -0.156 | ispinesib -0.05 | bafetinib -0.068 | [5] 0.029 | nilotinib -0.038 | [6] -0.094 | dasatinib -0.162 | [7] -0.09 | [8] -0.024 | [9] 0.038 | tipifarnib -0.027 | mubritinib 0.021

MAPK14 isoform 2 (UniProt Q16539)
inactive: [1] 0.087 | crizotinib -0.062 | [2] -0.018 | [3] -0.013 | duvelisib -0.072 | gandotinib -0.022 | tozasertib 0.031 | [4] 0.017 | ispinesib -0.038 | [5] -0.038 | [6] 0.176 | [7] 0.037 | [8] -0.071 | [9] -0.02 | tipifarnib -0.049 | mubritinib 0
active: bafetinib 1.73 | nilotinib 1.67 | dasatinib 1.37

INTS5 (UniProt Q6P9B9)
inactive: [1] 0.029 | crizotinib -0.013 | [2] 0.058 | duvelisib 0.047 | tozasertib 0.076 | [4] 0.008 | doramapimod 0.006 | ispinesib 0.025 | bafetinib -0.035 | nilotinib 0.146 | [6] -0.08 | dasatinib -0.11 | [7] 0.167 | [9] -0.003 | tipifarnib -0.145 | mubritinib 0.23

IL10RB (UniProt Q08334)
inactive: [1] 0.004 | crizotinib 0.009 | [2] -0.031 | duvelisib 0.018 | gandotinib -0.238 | tozasertib -0.122 | [4] 0.089 | doramapimod -0.007 | bafetinib -0.079 | [5] -0.031 | nilotinib 0.026 | [6] 0.151 | dasatinib 0.068 | [7] 0.105 | tipifarnib 0.126

MAP3K20 isoform 2 (UniProt Q9NYL2)
inactive: [1] 0.038 | crizotinib -0.182 | [2] 0.082 | tozasertib -0.191 | doramapimod 0.096 | nilotinib 0.098 | [6] 0.014 | [7] -0.07 | tipifarnib 0.138 | mubritinib -0.134

METAP1D (UniProt Q6UB28)
inactive: [1] -0.009 | crizotinib -0.041 | [2] 0.147 | [3] -0.037 | duvelisib 0.03 | tozasertib -0.055 | [4] 0.01 | doramapimod -0.091 | ispinesib -0.032 | bafetinib -0.089 | nilotinib -0.114 | [6] 0.036 | dasatinib 0.007 | [7] 0.079 | [8] -0.034 | [9] -0.071 | tipifarnib -0.023 | mubritinib 0.028

MAPK12 (UniProt P53778)
active: [8] 0.34
inactive: [1] -0.005 | [2] 0.105 | [3] -0.106 | duvelisib -0.005 | gandotinib 0.037 | tozasertib 0.099 | [4] 0.01 | ispinesib -0.036 | bafetinib -0.037 | [5] 0.008 | nilotinib -0.054 | [6] -0.254 | dasatinib -0.079 | [7] -0.035 | [9] -0.077 | tipifarnib -0.007 | mubritinib 0.061

MED8 isoform 2 (UniProt Q96G25)
inactive: [1] 0.021 | crizotinib 0.037 | [2] -0.049 | [3] -0.077 | duvelisib 0.029 | [4] -0.079 | doramapimod -0.031 | ispinesib 0.012 | bafetinib -0.026 | nilotinib 0.016 | [6] -0.015 | dasatinib 0.034 | [7] -0.171 | [8] -0.086 | [9] 0.013 | tipifarnib 0.012 | mubritinib -0.059

MASTL (UniProt Q96GX5)
Sequence of UniProt Q96GX5 (Q96GX5 whole entry, looked up): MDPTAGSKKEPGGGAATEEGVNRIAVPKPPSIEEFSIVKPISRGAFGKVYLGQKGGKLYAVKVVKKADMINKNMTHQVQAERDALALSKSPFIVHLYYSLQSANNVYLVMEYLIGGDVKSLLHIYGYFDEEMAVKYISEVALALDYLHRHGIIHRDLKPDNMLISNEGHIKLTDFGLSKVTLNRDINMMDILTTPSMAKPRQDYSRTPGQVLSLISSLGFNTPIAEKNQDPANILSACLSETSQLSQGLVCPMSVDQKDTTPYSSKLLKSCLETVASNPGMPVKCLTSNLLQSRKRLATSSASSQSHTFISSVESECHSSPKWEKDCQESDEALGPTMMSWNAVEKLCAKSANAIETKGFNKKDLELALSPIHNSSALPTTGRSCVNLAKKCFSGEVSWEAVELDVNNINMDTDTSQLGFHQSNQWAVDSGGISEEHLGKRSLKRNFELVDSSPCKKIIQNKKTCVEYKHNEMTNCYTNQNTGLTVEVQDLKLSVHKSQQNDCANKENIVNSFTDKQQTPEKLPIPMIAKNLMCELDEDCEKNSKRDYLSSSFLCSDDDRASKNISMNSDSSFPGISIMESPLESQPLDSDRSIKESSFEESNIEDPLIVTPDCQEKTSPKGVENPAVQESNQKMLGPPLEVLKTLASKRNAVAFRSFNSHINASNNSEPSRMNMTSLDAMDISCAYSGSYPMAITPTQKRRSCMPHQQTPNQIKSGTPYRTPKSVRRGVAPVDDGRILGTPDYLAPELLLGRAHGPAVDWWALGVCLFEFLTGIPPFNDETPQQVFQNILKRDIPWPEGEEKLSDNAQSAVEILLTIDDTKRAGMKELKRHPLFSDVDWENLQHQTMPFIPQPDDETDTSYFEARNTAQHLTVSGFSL
inactive: [1] -0.058 | crizotinib 0.092 | [2] 0.179 | [3] 0.046 | duvelisib -0.199 | [4] -0.12 | doramapimod -0.075 | ispinesib 0.099 | bafetinib 0.143 | nilotinib 0.014 | [6] 0.002 | dasatinib -0.105 | [7] 0.021 | [8] -0.052 | [9] 0.276 | mubritinib -0.093

MFSD11 (UniProt O43934)
active: crizotinib -0.683
inactive: [1] -0.098 | [2] -0.223 | [3] 0.074 | duvelisib 0.03 | gandotinib 0.036 | tozasertib -0.109 | [4] -0.063 | doramapimod 0.008 | bafetinib -0.047 | [5] -0.032 | nilotinib -0.038 | [6] 0.046 | dasatinib -0.004 | [7] -0.119 | [8] 0.17 | tipifarnib -0.047 | mubritinib 0.063

IL27RA (UniProt Q6UWB1)
Sequence of UniProt Q6UWB1 (Q6UWB1 whole entry, looked up): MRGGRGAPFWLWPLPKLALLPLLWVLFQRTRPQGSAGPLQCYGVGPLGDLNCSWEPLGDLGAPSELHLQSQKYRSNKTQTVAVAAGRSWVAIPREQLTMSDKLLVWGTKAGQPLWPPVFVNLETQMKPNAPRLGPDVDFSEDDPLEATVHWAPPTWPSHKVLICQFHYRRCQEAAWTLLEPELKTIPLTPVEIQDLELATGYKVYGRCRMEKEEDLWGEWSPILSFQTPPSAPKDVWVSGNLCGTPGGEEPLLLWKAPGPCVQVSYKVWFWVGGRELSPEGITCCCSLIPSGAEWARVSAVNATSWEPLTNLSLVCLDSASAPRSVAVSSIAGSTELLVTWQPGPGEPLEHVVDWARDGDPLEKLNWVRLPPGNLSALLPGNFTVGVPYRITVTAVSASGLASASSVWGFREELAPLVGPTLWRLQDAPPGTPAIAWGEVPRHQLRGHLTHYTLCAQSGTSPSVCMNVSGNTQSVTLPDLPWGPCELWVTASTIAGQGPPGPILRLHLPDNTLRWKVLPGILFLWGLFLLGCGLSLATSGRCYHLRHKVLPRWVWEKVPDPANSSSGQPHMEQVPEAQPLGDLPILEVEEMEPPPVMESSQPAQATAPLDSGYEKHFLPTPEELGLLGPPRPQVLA
inactive: [1] -0.031 | crizotinib 0.029 | [3] -0.121 | duvelisib 0.244 | tozasertib -0.039 | [4] -0.109 | doramapimod 0.211 | ispinesib 0.043 | bafetinib -0.098 | nilotinib 0.086 | [6] -0.06 | dasatinib 0.055 | [7] -0.006 | [8] -0.039 | [9] -0.109 | tipifarnib 0.159 | mubritinib 0.005
active: [2] 0.539

KLHL18 (UniProt O94889)
Sequence of UniProt O94889 (O94889 whole entry, looked up): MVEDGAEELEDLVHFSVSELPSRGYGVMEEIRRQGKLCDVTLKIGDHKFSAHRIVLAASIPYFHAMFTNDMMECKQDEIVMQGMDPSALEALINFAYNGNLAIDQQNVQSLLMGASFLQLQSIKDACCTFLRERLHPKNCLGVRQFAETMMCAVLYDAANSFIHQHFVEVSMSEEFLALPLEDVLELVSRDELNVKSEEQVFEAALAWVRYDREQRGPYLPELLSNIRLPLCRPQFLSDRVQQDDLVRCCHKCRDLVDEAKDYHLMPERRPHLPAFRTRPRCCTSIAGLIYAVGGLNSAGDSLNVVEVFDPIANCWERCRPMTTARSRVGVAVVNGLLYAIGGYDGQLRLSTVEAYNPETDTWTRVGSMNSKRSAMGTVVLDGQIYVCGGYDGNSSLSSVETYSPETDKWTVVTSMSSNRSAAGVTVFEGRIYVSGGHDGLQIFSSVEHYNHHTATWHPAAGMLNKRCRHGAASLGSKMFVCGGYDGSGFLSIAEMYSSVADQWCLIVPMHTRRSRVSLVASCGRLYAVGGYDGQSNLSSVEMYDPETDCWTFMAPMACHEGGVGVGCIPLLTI
active: gandotinib -0.561
inactive: [1] 0.092 | [2] 0.078 | [3] -0.084 | duvelisib 0.049 | tozasertib -0.108 | [4] 0.02 | ispinesib 0.028 | bafetinib 0.027 | [5] -0.252 | nilotinib 0.005 | [6] -0.021 | dasatinib -0.187 | [7] 0.025 | [8] 0.061 | [9] -0.027 | tipifarnib 0.044 | mubritinib -0.017
